Laboratory results: PubChem BioAssay (NCI)
Compounds without any hit were thinned out: in the full panel of roughly 79,000, 15% have a hit. Unmarked numbers belong to inactive results. The source made the active and inactive calls. Rule as the data show it: active = growth inhibition above about 70%; inactive = the rest.

Tests used:
[1] = NCI Yeast Anticancer Drug Screen. Data for the rad50 strain (AID 155);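 also: 0% = growth of vehicle-only cultures of the same strain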; details: S. cerevisiae rad50 strain growth inhibition, hits give high values
Method in brief: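 Yeast carrying a defined DNA repair defect were exposed to test compounds, and growth was compared with vehicle-treated controls to give percent inhibition.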

[2] = NCI Yeast Anticancer Drug Screen. Data for the mec2-1 strain (AID 157); details: S. cerevisiae mec2-1 strain, hits give high values
Method in brief: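 Mutant yeast (mec2-1) grown with compound; growth inhibition relative to vehicle control reported.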

[3] = NCI Yeast Anticancer Drug Screen. Data for the sgs1 mgt1 strain (AID 161);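 also: 0% = growth of cultures given vehicle only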; details: S. cerevisiae sgs1 mgt1 strain, hits give high values
Method in brief: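 Percent growth inhibition was derived by comparing compound-exposed mutant yeast with vehicle-exposed cultures. The strain carries alterations in DNA damage repair.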

[4] = NCI Yeast Anticancer Drug Screen. Data for the cln2 rad14 strain (AID 165);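 also: 0% = growth equal to vehicle treated cultures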; details: S. cerevisiae cln2 rad14 strain, hits give high values
Method in brief: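 Readout is yeast growth inhibition versus vehicle-treated controls, using a strain with cln2 and rad14 alterations exposed to compound.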

[5] = NCI Yeast Anticancer Drug Screen. Data for the bub3 strain (AID 167); details: S. cerevisiae bub3 mutant strain, hits give high values
Method in brief: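 Compounds were applied to a genetically altered yeast strain carrying a cell-cycle control defect. Growth inhibition was scored against vehicle-treated controls.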

[6] = NCI Yeast Anticancer Drug Screen. Data for the mlh1 rad18 strain (AID 175); details: S. cerevisiae mlh1 rad18 strain growth inhibition, hits give high values
Method in brief: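 Genetically defined yeast (DNA repair-deficient) exposed to compounds; growth inhibition determined relative to vehicle.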

[7] = at 5.0 µM (retest, dose inferred, filed as 0.5)
[8] = at 50.0 µM (retest, dose inferred, filed as 5.0)

For `O=C1C(Cl)=C(Nc2ccc(S(=O)(=O)Nc3ccccn3)cc2)C(=O)c2ccccc21`, the growth inhibition [1, 7] was 99% (active), the growth inhibition [1, 8] was 99% (active) and the growth inhibition ([1]; at 50.0 µM) was 99.3% (active). The growth inhibition [2, 7] was 99% (active), the growth inhibition [2, 8] was 99% (active) and the growth inhibition ([2]; at 50.0 µM) was 99.3% (active). For the same compound, the growth inhibition [3, 7] was 96% (active), the growth inhibition [3, 8] was 99% (active) and the growth inhibition ([3]; at 50.0 µM) was 99.2% (active). The growth inhibition [4, 7] was 95% (active), the growth inhibition [4, 8] was 99% (active) and the growth inhibition ([4]; at 50.0 µM) was 99.2% (active). For the same compound, the growth inhibition [5, 7] was 99% (active), the growth inhibition [5, 8] was 99% (active) and the growth inhibition ([5]; at 50.0 µM) was 98.7% (active). For the same compound, the growth inhibition [6, 7] was 90% (active), the growth inhibition [6, 8] was 99% (active) and the growth inhibition ([6]; at 50.0 µM) was 99.2% (active).
With `COc1ccccc1/C=C/c1ccnc2ccccc12` the growth inhibition [1, 7] was 31%, the growth inhibition [1, 8] was 97% (active) and the growth inhibition ([1]; at 50.0 µM) was 72.7% (active). For the same compound, the growth inhibition [2, 7] was 15%, the growth inhibition [2, 8] was 97% (active) and the growth inhibition ([2]; at 50.0 µM) was 90.2% (active). For the same compound, the growth inhibition [3, 7] was 24%, the growth inhibition [3, 8] was 98% (active) and the growth inhibition ([3]; at 50.0 µM) was 88% (active). The growth inhibition [4, 7] was 13%, the growth inhibition [4, 8] was 84% (active) and the growth inhibition ([4]; at 50.0 µM) was 65.1%. For the same compound, the growth inhibition [5, 7] was 24%, the growth inhibition [5, 8] was 97% (active) and the growth inhibition ([5]; at 50.0 µM) was 84.8% (active). For the same compound, the growth inhibition [6, 7] was 24%, the growth inhibition [6, 8] was 96% (active) and the growth inhibition ([6]; at 50.0 µM) was 91.7% (active).
With `C/C(=N/NC(=O)C[n+]1ccccc1)C(CN(CC(C)C)CC(C)C)C(=O)Nc1ccc(C)cc1C` (stereo not given) the growth inhibition [1, 7] was 5%, the growth inhibition [1, 8] was 5% and the growth inhibition ([1]; at 50.0 µM) was 30.1%. The growth inhibition [2, 7] was -10%, the growth inhibition [2, 8] was -10% and the growth inhibition ([2]; at 50.0 µM) was 40.2%. The growth inhibition [3, 7] was 5%, the growth inhibition [3, 8] was 5% and the growth inhibition ([3]; at 50.0 µM) was 8.65%. For the same compound, the growth inhibition [4, 7] was 5%, the growth inhibition [4, 8] was 5% and the growth inhibition ([4]; at 50.0 µM) was 41%. For the same compound, the growth inhibition [5, 7] was 12%, the growth inhibition [5, 8] was 12% and the growth inhibition ([5]; at 50.0 µM) was 58%. The growth inhibition [6, 7] was 6%, the growth inhibition [6, 8] was 6% and the growth inhibition ([6]; at 50.0 µM) was 70.2% (active).
`CC(C)(C)c1ccc(-c2nc3ccccc3c(=O)o2)cc1` showed a growth inhibition [1, 7] of -3%, a growth inhibition [1, 8] of 20% and a growth inhibition ([1]; at 50.0 µM) of 55.7%. For the same compound, the growth inhibition [2, 7] was -1%, the growth inhibition [2, 8] was 41% and the growth inhibition ([2]; at 50.0 µM) was 53.1%. The growth inhibition [3, 7] was 14%, the growth inhibition [3, 8] was 74% (active) and the growth inhibition ([3]; at 50.0 µM) was 87.2% (active). The growth inhibition [4, 7] was -2%, the growth inhibition [4, 8] was 40% and the growth inhibition ([4]; at 50.0 µM) was 61%. The growth inhibition [5, 7] was -1%, the growth inhibition [5, 8] was 86% (active) and the growth inhibition ([5]; at 50.0 µM) was 89.8% (active). For the same compound, the growth inhibition [6, 7] was -3%, the growth inhibition [6, 8] was 55% and the growth inhibition ([6]; at 50.0 µM) was 85% (active).
`C=C1CC(O)C2C(C[Se]c3ccccc3)C(=O)O[C@@H]2C2C(=C)[C@@H](O)CC12` (stereo not given in full) showed a growth inhibition [1, 7] of -3%, a growth inhibition [1, 8] of 27% and a growth inhibition ([1]; at 50.0 µM) of 46.4%. It also gave a growth inhibition [2, 7] of 1%, a growth inhibition [2, 8] of 36% and a growth inhibition ([2]; at 50.0 µM) of 52.1%. The growth inhibition [3, 7] was 0%, the growth inhibition [3, 8] was 43% and the growth inhibition ([3]; at 50.0 µM) was 29.6%. It also gave a growth inhibition [4, 7] of -5%, a growth inhibition [4, 8] of 5% and a growth inhibition ([4]; at 50.0 µM) of -13.3%. It also gave a growth inhibition [5, 7] of -9%, a growth inhibition [5, 8] of 11% and a growth inhibition ([5]; at 50.0 µM) of 30.2%. For the same compound, the growth inhibition [6, 7] was -2%, the growth inhibition [6, 8] was 30% and the growth inhibition ([6]; at 50.0 µM) was 70.7% (active).
Compound `Cc1nn(CCO)c(=O)c(C#N)c1C` has a growth inhibition [1, 7] of 1%, a growth inhibition [1, 8] of 17% and a growth inhibition ([1]; at 50.0 µM) of 66.2%. For the same compound, the growth inhibition [2, 7] was 5%, the growth inhibition [2, 8] was 16% and the growth inhibition ([2]; at 50.0 µM) was 49%. The growth inhibition [3, 7] was 2%, the growth inhibition [3, 8] was 14% and the growth inhibition ([3]; at 50.0 µM) was 61.7%. For the same compound, the growth inhibition [4, 7] was -1%, the growth inhibition [4, 8] was -5% and the growth inhibition ([4]; at 50.0 µM) was 11.7%. The growth inhibition [5, 7] was 19%, the growth inhibition [5, 8] was 77% (active) and the growth inhibition ([5]; at 50.0 µM) was 34.1%. For the same compound, the growth inhibition [6, 7] was 5%, the growth inhibition [6, 8] was 30% and the growth inhibition ([6]; at 50.0 µM) was 50.5%.
`COc1ccc(C(=O)C2Cc3c(ccc4ccccc34)OC2=O)cc1` (stereo not given) gave a growth inhibition [1, 7] of 4%, a growth inhibition [1, 8] of 1% and a growth inhibition ([1]; at 50.0 µM) of 2.05%. The growth inhibition [2, 7] was -2%, the growth inhibition [2, 8] was -11% and the growth inhibition ([2]; at 50.0 µM) was -1.25%. For the same compound, the growth inhibition [3, 7] was -3%, the growth inhibition [3, 8] was 2% and the growth inhibition ([3]; at 50.0 µM) was -7.8%. For the same compound, the growth inhibition [4, 7] was 7%, the growth inhibition [4, 8] was 1% and the growth inhibition ([4]; at 50.0 µM) was 20.1%. For the same compound, the growth inhibition [5, 7] was -1%, the growth inhibition [5, 8] was -2% and the growth inhibition ([5]; at 50.0 µM) was -30.4%. The growth inhibition [6, 7] was -5%, the growth inhibition [6, 8] was -5% and the growth inhibition ([6]; at 50.0 µM) was -11.3%.
For `CC1=C(C2CO2)C(=O)C(C)=C(C2CO2)C1=O` (stereo not given), the growth inhibition [1, 7] was 68%, the growth inhibition [1, 8] was 100% (active) and the growth inhibition ([1]; at 50.0 µM) was 99.6% (active). For the same compound, the growth inhibition [2, 7] was 40%, the growth inhibition [2, 8] was 100% (active) and the growth inhibition ([2]; at 50.0 µM) was 99.5% (active). The growth inhibition [3, 7] was 43%, the growth inhibition [3, 8] was 99% (active) and the growth inhibition ([3]; at 50.0 µM) was 99.5% (active). For the same compound, the growth inhibition [4, 7] was 59%, the growth inhibition [4, 8] was 99% (active) and the growth inhibition ([4]; at 50.0 µM) was 99.5% (active). The growth inhibition [5, 7] was 43%, the growth inhibition [5, 8] was 99% (active) and the growth inhibition ([5]; at 50.0 µM) was 98.2% (active). The growth inhibition [6, 7] was 60%, the growth inhibition [6, 8] was 99% (active) and the growth inhibition ([6]; at 50.0 µM) was 99.5% (active).
In the case of `COc1ccc(NS(=O)(=O)c2ccc(F)cc2)cc1`, the growth inhibition [1, 7] is reported as -21%, the growth inhibition [1, 8] is reported as -3% and the growth inhibition ([1]; at 50.0 µM) is reported as 95.9% (active). For the same compound, the growth inhibition [2, 7] was 1%, the growth inhibition [2, 8] was -12% and the growth inhibition ([2]; at 50.0 µM) was 99.3% (active). The growth inhibition [3, 7] was -26%, the growth inhibition [3, 8] was -22% and the growth inhibition ([3]; at 50.0 µM) was 98.5% (active). The growth inhibition [4, 7] was 6%, the growth inhibition [4, 8] was -22% and the growth inhibition ([4]; at 50.0 µM) was 97.5% (active). For the same compound, the growth inhibition [5, 7] was 6%, the growth inhibition [5, 8] was -21% and the growth inhibition ([5]; at 50.0 µM) was 97.2% (active). For the same compound, the growth inhibition [6, 7] was -15%, the growth inhibition [6, 8] was -18% and the growth inhibition ([6]; at 50.0 µM) was 98.5% (active).
With `CCCNC(=O)N(CC(C)(C)C)S(=O)(=O)c1ccc(Cl)cc1` the growth inhibition [1, 7] was -4%, the growth inhibition [1, 8] was -10% and the growth inhibition ([1]; at 50.0 µM) was 71.1% (active). The growth inhibition [2, 7] was -2%, the growth inhibition [2, 8] was -10% and the growth inhibition ([2]; at 50.0 µM) was 93.1% (active). For the same compound, the growth inhibition [3, 7] was -2%, the growth inhibition [3, 8] was 0% and the growth inhibition ([3]; at 50.0 µM) was 68.3%. The growth inhibition [4, 7] was -4%, the growth inhibition [4, 8] was -17% and the growth inhibition ([4]; at 50.0 µM) was 86.8% (active). The growth inhibition [5, 7] was 7%, the growth inhibition [5, 8] was 27% and the growth inhibition ([5]; at 50.0 µM) was 99.5% (active). For the same compound, the growth inhibition [6, 7] was -5%, the growth inhibition [6, 8] was -97% and the growth inhibition ([6]; at 50.0 µM) was 36.2%.
